Our source for the activity change values is PubChem BioAssay AID743279 (National Center for Advancing Translational Sciences (NCATS), 2014).

The campaign covered roughly 360,000 compounds. About 17,000 (4.7%) were called active. Roughly 5% stayed inconclusive and do not appear here. What follows is part of a selection rich in actives, with near analogues and random picks from the rest. A number with no mark means an inactive call. No stated cut-off is given here; in the data, active means activity change below about -50%; inconclusive means mostly about -30% to -49%; inactive means weaker than that.
On the % scale 0 is the no-effect control and ±100 the full control effect.

This assay can be described thus: qHTS for Inhibitors of Inflammasome Signaling: IL-1-beta AlphaLISA Primary Screen. The settings on record: THP-1 LPS/ATP IL-1B secretion, 16 h; at 57.5 µM, stronger effect = lower value. In a few lines:
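Secreted IL-1B measured by AlphaLISA bead assay after 16 h compound exposure of THP-1 cells; compounds (final up to 57.5 uM) added 1 h before LPS (250 ng/mL) and ATP (1.25 mM) stimulation; lower signal means less secretion.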
A general note: qHTS replaces the single test concentration by a dilution series.
Turning to `O=C(NN=Cc1ccc([N+](=O)[O-])cc1)C1CC1`, the activity change is -3.03%.

As for `CNC(=S)NNC(=O)c1oc2nc(-c3ccccc3)cc(-c3ccco3)c2c1N`, the activity change was -18%.

Consider `O=c1oc2c(CN3CCCCC3)c(O)ccc2c2c1CCCCC2`, for which the activity change is 11%.

On to `C[C@@H]1CCCCO[C@H](CN(C)Cc2ccccc2)[C@@H](C)CN([C@H](C)CO)C(=O)c2cc(NS(=O)(=O)c3ccc(Cl)cc3)ccc2O1`, for which the activity change is -50.8% (active).

In the case of `COc1ccccc1NC(=O)Nc1nnc(Cc2ccc(F)cc2)s1`, the activity change was 28.6%.

Take `O=C(CCNC(=O)c1ccccc1Cl)NCc1ccco1`: the activity change was 2.08%.

As to `Cc1cc(C)c(NC(=O)CSc2nc3ccncc3[nH]2)c(C)c1`, the activity change is -69.3% (active).

For the compound `CC1(C(=O)NS(=O)(=O)c2ccccc2)CCN1C(=O)Cc1ccc(-c2ccccc2)cc1` (stereo unspecified), the activity change is -14.7%.

As for `c1cnc(NC2C3CC4CC(C3)CC2C4)nc1` (stereo unspecified), the activity change is 16.6%.

With `CSc1nc2ccc(NC(=O)c3c(F)cccc3F)cc2s1`, the activity change is -101% (active).

Consider `Cn1ccc(=Nc2ccc(NC(=O)c3ccc(N=c4ccn(C)c5ccc([N+](=O)[O-])cc45)cc3)cc2)cc1`, for which the activity change is -20.4%.

Consider `CC(C)(C)c1nnc2sc(SCC(O)=C(C#N)c3nc4ccccc4[nH]3)nn2c1=O`, for which the activity change was 20.2%.

Take `CC(C)(C)S(=O)(=O)N1Cc2cc(CO)cc(CCO)c2[C@H]1CCO`: the activity change was 8.29%.

Turning to `CCn1cc(CN2CCCC(CNS(=O)(=O)Cc3ccccc3)C2)cn1` (stereo unspecified), the activity change is 7.8%.

With `COc1ccccc1-n1nnnc1SCC(=O)NC(=O)Cc1ccccc1`, the activity change was 4.79%.

As to `CNc1ccc([N+](=O)[O-])cc1C(=O)O`, the activity change is 12.5%.

As for `CN1CCn2cnc(C(=O)NCC(=O)OC(C)(C)C)c2C1=O`, the activity change was 3.21%.

`CC(=O)Nc1ccc(-c2csc(NC(=O)Nc3ccccc3)n2)cc1`: the activity change is -57.5% (active).

For the compound `O=C(Nc1cc(-c2nc3ncccc3o2)ccc1Cl)c1ccco1`, the activity change is 4.47%.

Turning to `C=CCn1c(SCC(=O)c2ccc(Br)cc2)nnc1C(C)NC(=O)Cc1ccc(OC)cc1` (stereo unspecified), the activity change was 18.8%.

Turning to `O=C(Nc1cccc(Cc2ccccc2)c1)Nc1ccc2nc([C@@H]3O[C@H](CO)[C@@H](O)[C@H](O)[C@H]3O)[nH]c2c1`, the activity change was 33.4%.

As for `COc1ccc(NS(=O)(=O)c2ccc(F)cc2F)cn1`, the activity change is 0.798%.

Turning to `Cc1cc(Nc2ccc(Br)cc2)nc2ccccc12`, the activity change was -5.96%.

On to `Cc1cc2ccccn2c1C(=O)c1cccc(S(=O)(=O)N2CCOCC2)c1`, for which the activity change is -17.1%.

In the case of `O=C1[C@@H](c2ccccc2)[C@@H](c2ccccc2)N1c1cccnc1`, the activity change is -68.8% (active).

`Cc1ccc(-c2c(C)n([O-])c3c([n+]2=O)CCC3)cc1`: the activity change is 12.3%.

As for `CCCc1nc2oc3c(=O)[nH]cnc3c2c2c1COC(C)(C)C2`, the activity change is 17.7%.

Take `O=C(CSCc1ccc(Br)cc1)Nc1ccc(S(=O)(=O)N2CCCCCC2)cc1`: the activity change was 23.8%.

Consider `OC[C@@H]1CN(Cc2ccc(Cl)cc2)C[C@H](n2cnc3c(NCc4ccncc4)ncnc32)O1`, for which the activity change is -7%.

Take `O=C(Nc1ccc(Br)cn1)c1ccc([N+](=O)[O-])o1`: the activity change was -155% (active).

As to `CCOC(=O)c1c(CN2CCOCC2)n(-c2ccccc2)c2ccc(O)cc12`, the activity change is -54.1% (active).

Take `COc1ccc(C(=O)ON=C2c3ccccc3-c3ccccc32)cc1OC`: the activity change is 0%.

`Cc1cccc(NC(=O)c2ccc([N+](=O)[O-])o2)c1`: the activity change is -102% (active).

Turning to `N#Cc1c(-c2cccs2)nc(SCC(=O)c2ccc(Br)cc2)[nH]c1=O`, the activity change is 13.2%.

In the case of `COc1ccc(C(=O)Nc2cccc(/C=C(/CCC(=O)O)c3nc4ccccc4s3)c2)cc1`, the activity change is 51.8%.

Consider `O=C1OC(OC(=O)c2ccccc2Br)C(N2CCOCC2)=C1Cl` (stereo unspecified), for which the activity change was -12.8%.

With `COc1cccc(NC(=O)CCc2nnc3ccc(N4CCC(C)CC4)nn23)c1`, the activity change is -6.48%.

In the case of `CC(C)(C)C1C/C(=C/c2ccco2)C(=O)/C(=C/c2ccco2)C1` (stereo unspecified), the activity change was -67.3% (active).

On to `COc1cccc(-c2cc(NC(C)=O)c3ncc(-c4cccc(C(C)=O)c4)n3c2)c1`, for which the activity change was 7.02%.

In the case of `O=NN(CCCl)C(=O)NCCc1cccc[n+]1[O-]`, the activity change is 15%.

With `Cc1cccc(NC(=O)C(C)SCc2ccccc2)c1` (stereo unspecified), the activity change was 58.8%.

As to `CC(C)(C)OC(=O)NNc1c2ccccc2nc2ccccc12`, the activity change is -75.9% (active).

For the compound `CS(=O)(=O)N1CCCCC1c1cc(C(=O)NCc2ccccc2)no1` (stereo unspecified), the activity change was -18.8%.

For the compound `CC(=O)OCC(C)n1c(=O)c2ccccc2n1C(C)=O` (stereo unspecified), the activity change was 21.8%.

For `Cc1cccc(OP(=O)(Nc2c(C)n(C)n(-c3ccccc3)c2=O)Oc2cccc(C)c2)c1`, the activity change is -27.9%.

For the compound `Cc1onc(C(=O)NCc2ccc(F)cc2)c1[N+](=O)[O-]`, the activity change was 10%.

`O=C1CCC(C(=O)N2CCC(O)(c3ccccc3)CC2)CN1CCc1ccccc1` (stereo unspecified): the activity change was -11.9%.

Take `CCN1CCN(C(=O)CN(C)S(=O)(=O)c2ccc3ccccc3c2)CC1`: the activity change was 20.4%.

For the compound `O=C(CNC(=O)N1CC(=O)Nc2ccccc21)Nc1ccc(Br)cc1F`, the activity change was 16.8%.

`CCC1Nc2ncnc(N3CCN(c4ccccc4)CC3)c2N(Cc2ccc(Cl)cc2)C1=O` (stereo unspecified): the activity change was -19.1%.

As to `COc1ccc(NC(=S)NCC2CCN(c3ccc(OC)cc3)C2)cc1` (stereo unspecified), the activity change was -82.6% (active).

As to `C=CCN(CC=C)C(=O)COC(=O)c1n[nH]c2ccccc12`, the activity change was 18.7%.

Regarding `COc1cc2c(=O)n(C)c3ccccc3c2cc1OC`, the activity change is -24.4%.

As for `C[C@H](CO)N1C[C@H](C)[C@H](CN(C)C(=O)c2ccncc2)OCc2ccccc2-c2c(n(C)c3ccccc23)C1=O`, the activity change was 42.4%.

Take `CCN(CC(=O)Nc1c(F)cccc1F)C(=O)c1ccc(S(=O)(=O)N2CCCCC2)cc1`: the activity change was -1.87%.

`Clc1ccc(-c2cc(-c3ccccn3)on2)c(Cl)c1`: the activity change was 0%.
